PubChem BioAssay (Tox21)
Records with an inconclusive call do not appear. Activity calls are given as the source filed them. Unless noted, calls come from the whole dose curve; as a rule, active = well fitted curve in the direction sought with a large enough effect in the repeat runs; inconclusive = weak or mixed curves; inactive = no such curve, though single readings can be large; an effect the other way counts as inactive or inconclusive.

How the values were obtained:
[1] = target: Bile acid receptor (Homo sapiens) (UniProt Q96RI1); test: qHTS assay to identify small molecule antagonists of the farnesoid-X-receptor (FXR) signaling pathway (AID 743217; active = well fitted inhibition curve with a large enough effect in the signal ratio in the repeat runs, not every such curve was filed as active; the % refers to the signal ratio; note: % is set by controls: 0 for no effect and ±100 for the full control effect)
Summary of the method: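 Read-out: beta-lactamase FRET fluorescence (LiveBLAzer B/G substrate, 2 h, room temperature) in GeneBLAzer FXR-UAS-bla HEK 293T cells. Compounds were co-dosed with 50 uM chenodeoxycholic acid (final) and incubated 16 h at 37 °C.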

[2] = qHTS assay to identify small molecule antagonists of the farnesoid-X-receptor (FXR) signaling pathway - cell viability counter screen (AID 743221; active = well fitted cell-killing curve with a large enough effect in the repeat runs, not every such curve was filed as active; note: nearly all actives have a fitted effect of over 50% in size; note: potency is the fitted concentration of half-maximal effect)
Summary of the method: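 CellTiter-Glo, 30 min RT, luminescence; same wells as the LiveBLAzer FRET read. Cells: FXR-UAS-bla HEK 293T. Treatment: compound with chenodeoxycholic acid 50 uM final, 16 h at 37 C.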

[3] = target: Vitamin D3 receptor (Homo sapiens) (UniProt P11473); test: qHTS assay to identify small molecule antagonists of the vitamin D receptor (VDR) signaling pathway (AID 743223; active = well fitted inhibition curve with a large enough effect in the signal ratio in the repeat runs, not every such curve was filed as active; the % refers to the signal ratio; note: % is set by controls: 0 for no effect and ±100 for the full control effect)
Summary of the method: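 After VDR-bla cells are plated and left 4 h at 37C, DMSO-dissolved compounds and 3 nM (final) calcitriol agonist are added. Incubation continues 16 h at 37C; FRET beta-lactamase substrate then develops 2 h at room temperature.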

[4] = qHTS assay to identify small molecule antagonists of the vitamin D receptor (VDR) signaling pathway - cell viability counter screen (AID 743225); note: % is set by controls: 0 for no effect and ±100 for the full control effect; nearly all actives have a fitted effect of over 50% in size
Summary of the method: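 Cytotoxicity toward the VDR-bla HEK 293T line was scored by ATP-based CellTiter-Glo luminescence, read in the wells already used for the beta-lactamase readout after 16 h compound treatment under 3 nM 1-alpha,25-dihydroxyvitamin D3 stimulation.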

[5] = qHTS assay to identify small molecule agonists of the NFkB signaling pathway - cell viability counter screen (AID 1159515; calls by dose curve; note: nearly all actives have a fitted effect of over 55% in size; note: potency is the fitted concentration of half-maximal effect)
Summary of the method: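 ME-180 NFkB-bla cells, 2,000/well; overnight attach; compound 5 hr, 37 C/5% CO2; LiveBLAzer substrate 1.5 hr RT; then CellTiter-Glo in same wells, 30 min RT, luminescence read.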

[6] = qHTS assay to identify small molecule agonists of the endoplasmic reticulum stress response signaling pathway (AID 1159516; active = well fitted activation curve with a large enough effect in the signal ratio in the repeat runs, not every such curve was filed as active; the % refers to the signal ratio; note: % is set by controls: 0 for no effect and ±100 for the full control effect)
Summary of the method: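 HeLa ESRE-bla reporter line; cpd 5 h, 37 C/5% CO2; LiveBLAzer B/G FRET substrate 2 h RT; ex 405, em 460/530 nm.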

[7] = qHTS assay to identify small molecule antagonists of the retinoid-related orphan receptor gamma (ROR-gamma) signaling pathway - cell viability counter screen (AID 1159520); note: % is set by controls: 0 for no effect and ±100 for the full control effect; nearly all actives have a fitted effect of over 50% in size
Summary of the method: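 Cytotoxicity was read from cellular ATP (CellTiter-Glo luminescence) after 16 hr at 37 C with 1 uM doxycycline induction. The inducer was added 2 hr after compound transfer to Tet-on ROR gamma CHO cells.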

[8] = target: Nuclear receptor ROR-gamma (Homo sapiens) (UniProt P51449); test: qHTS assay to identify small molecule antagonists of the retinoid-related orphan receptor gamma (ROR-gamma) signaling pathway (AID 1159521;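 note: CHO cells with doxycycline inducible ROR-gamma driving an RORE luciferase reporter; top concentration of the series differs between compounds; % is set by controls: 0 for no effect and ±100 for the full control effect; nearly all actives have a fitted effect of over 50% in size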)
Summary of the method: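 Readout: ONE-Glo luciferase luminescence, 30 min at room temperature. System: Tet-on RORγ CHO, RORE-LUC. Sequence: compound 2 h, doxycycline 1 uM final, 16 h at 37 C.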

[9] = qHTS assay to identify small molecule agonists of the AP-1 signaling pathway - cell viability counter screen (AID 1159525; calls by dose curve; note: nearly all actives have a fitted effect of over 55% in size)
Summary of the method: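 Intracellular ATP by Cell Titer Glo luminescence (30 min, RT) in the same ME-180 AP-1-bla wells after the 5 h compound exposure at 37 °C. Normalised to tetra n-octyl ammonium bromide and DMSO controls.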

[10] = qHTS assay to identify small molecule agonists of the peroxisome proliferator-activated receptor delta (PPARd) signaling pathway - cell viability counter screen (AID 743211); note: nearly all actives have a fitted effect of over 55% in size; note: potency is the fitted concentration of half-maximal effect
Summary of the method: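 Multiplexed format: after the 2 h room-temperature LiveBLAzer B/G FRET step, CellTiter-Glo was added to the same wells. Luminescence after 30 min gave cell viability; compound exposure was 17 h at 37C.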

[11] = target: Peroxisome proliferator-activated receptor delta (Homo sapiens) (UniProt Q03181); test: qHTS assay to identify small molecule antagonists of the peroxisome proliferator-activated receptor delta (PPARd) signaling pathway (AID 743215; active = well fitted inhibition curve with a large enough effect in the signal ratio in the repeat runs, not every such curve was filed as active; the % refers to the signal ratio;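 note: cells stimulated with agonist L165041 at 300 nM final during compound exposure; series mostly up to about 62 µM; % is set by controls: 0 for no effect and ±100 for the full control effect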)
Summary of the method: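 HEK293H GeneBLAzer PPARd UAS-bla reporter cells; cpd + L165041 300 nM final, 17 h 37 C; LiveBLAzer B/G FRET substrate 2 h RT; fluorescence intensity read-out. Antagonist mode.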

[12] = qHTS assay to identify small molecule agonists of the farnesoid-X-receptor (FXR) signaling pathway - cell viability counter screen (AID 743218); note: nearly all actives have a fitted effect of over 45% in size; note: potency is the fitted concentration of half-maximal effect
Summary of the method: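 Luminescence from CellTiter-Glo, read after 30 min at RT, reports viability of GeneBLAzer FXR-UAS-bla HEK 293T cells treated 16 h with compounds in the wells used for the beta-lactamase reporter.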

[13] = target: Vitamin D3 receptor (Homo sapiens) (UniProt P11473); test: qHTS assay to identify small molecule agonists of the vitamin D receptor (VDR) signaling pathway (AID 743222; calls by dose curve; note: % is set by controls: 0 for no effect and ±100 for the full control effect)
Summary of the method: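 Beta-lactamase reporter readout (LiveBLAzer B/G FRET, 2 h RT) in VDR-bla cells after 16 h compound treatment at 37C, 5% CO2; cells pre-incubated 4 h before pin transfer of DMSO solutions.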

[14] = qHTS assay to identify small molecule agonists of the vitamin D receptor (VDR) signaling pathway - cell viability counter screen (AID 743224); note: nearly all actives have a fitted effect of over 50% in size; note: potency is the fitted concentration of half-maximal effect
Summary of the method: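 Cytotoxicity counter screen: VDR-bla cells, 16 h compound exposure at 37C, 5% CO2; CellTiter-Glo luminescence, 30 min RT, same wells as bla read.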

[15] = qHTS assay to identify small molecule agonists of the AP-1 signaling pathway (AID 1159526; calls by dose curve; note: potency is the fitted concentration of half-maximal effect)
[16] = target: Retinoic acid receptor RXR-alpha (Homo sapiens) (UniProt P19793); test: qHTS assay to identify small molecule agonists of the RXR signaling pathway (AID 1159527; calls by dose curve; note: % is set by controls: 0 for no effect and ±100 for the full control effect; nearly all actives have a fitted effect of over 35% in size)
Summary of the method: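 Reporter activation is measured as beta-lactamase activity via FRET substrate cleavage (emission 460/530 nm) in HEK 293T cells expressing an RXR-alpha-driven bla construct, following 16 hr compound exposure at 37 C.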

[17] = target: Peroxisome proliferator-activated receptor delta (Homo sapiens) (UniProt Q03181); test: qHTS assay to identify small molecule agonists of the peroxisome proliferator-activated receptor delta (PPARd) signaling pathway (AID 743212; calls by dose curve; note: % is set by controls: 0 for no effect and ±100 for the full control effect)
Summary of the method: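 Beta-lactamase reporter readout: a ratiometric FRET signal from the LiveBLAzer substrate after 2 h at room temperature. Compound exposure at 37 °C in PPARδ-bla HEK293H cells driven by an upstream activator sequence.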

[18] = qHTS assay to identify small molecule antagonists of the peroxisome proliferator-activated receptor delta (PPARd) signaling pathway - cell viability counter screen (AID 743213); note: nearly all actives have a fitted effect of over 50% in size; note: potency is the fitted concentration of half-maximal effect
Summary of the method: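 In this counter screen, HEK293H cells carrying a UAS-beta-lactamase reporter are co-treated with test compounds and 300 nM L165041 (final) for 17 h at 37 C; cell viability is quantified by CellTiter-Glo luminescence.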

[19] = target: Bile acid receptor (Homo sapiens) (UniProt Q96RI1); test: qHTS assay to identify small molecule agonists of the farnesoid-X-receptor (FXR) signaling pathway (AID 743220; active = well fitted activation curve with a large enough effect in the signal ratio in the repeat runs, not every such curve was filed as active; the % refers to the signal ratio; note: % is set by controls: 0 for no effect and ±100 for the full control effect)
Summary of the method: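 FXR-UAS-bla HEK 293T cells carrying a UAS-driven beta-lactamase reporter were plated for 5 h at 37C/5% CO2, then exposed to DMSO-dissolved Tox21 10K compounds for 16 h at 37C. A LiveBLAzer B/G FRET substrate was loaded for 2 h at room temperature before fluorescence reading.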

Sequence of Peroxisome proliferator-activated receptor delta (Homo sapiens) (Q03181 whole entry, looked up): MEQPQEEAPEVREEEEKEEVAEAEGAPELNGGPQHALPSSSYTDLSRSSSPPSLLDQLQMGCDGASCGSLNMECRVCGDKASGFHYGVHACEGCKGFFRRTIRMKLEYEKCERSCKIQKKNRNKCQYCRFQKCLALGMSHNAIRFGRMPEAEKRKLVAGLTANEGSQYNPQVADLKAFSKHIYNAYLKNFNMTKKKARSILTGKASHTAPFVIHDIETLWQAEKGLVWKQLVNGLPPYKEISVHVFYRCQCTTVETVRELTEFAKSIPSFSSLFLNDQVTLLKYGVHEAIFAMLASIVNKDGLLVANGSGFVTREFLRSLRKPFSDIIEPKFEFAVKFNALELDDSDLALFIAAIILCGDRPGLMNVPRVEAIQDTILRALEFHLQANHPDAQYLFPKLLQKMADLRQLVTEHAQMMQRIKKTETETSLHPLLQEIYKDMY
Sequence of Retinoic acid receptor RXR-alpha (Homo sapiens) (P19793 whole entry, looked up): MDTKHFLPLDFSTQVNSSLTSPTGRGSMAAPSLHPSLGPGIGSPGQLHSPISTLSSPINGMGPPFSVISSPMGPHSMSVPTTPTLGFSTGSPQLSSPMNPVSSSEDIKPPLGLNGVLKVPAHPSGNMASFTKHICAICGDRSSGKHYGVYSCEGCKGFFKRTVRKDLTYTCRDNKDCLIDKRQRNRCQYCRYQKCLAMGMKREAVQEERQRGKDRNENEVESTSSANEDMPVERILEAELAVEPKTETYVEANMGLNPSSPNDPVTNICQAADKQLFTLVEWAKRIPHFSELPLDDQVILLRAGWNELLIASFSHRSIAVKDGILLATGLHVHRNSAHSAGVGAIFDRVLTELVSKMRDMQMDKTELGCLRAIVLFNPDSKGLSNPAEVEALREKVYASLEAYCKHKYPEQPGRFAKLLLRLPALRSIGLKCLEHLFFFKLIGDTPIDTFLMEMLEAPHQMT
Sequence of Bile acid receptor (Homo sapiens) (Q96RI1 whole entry, looked up): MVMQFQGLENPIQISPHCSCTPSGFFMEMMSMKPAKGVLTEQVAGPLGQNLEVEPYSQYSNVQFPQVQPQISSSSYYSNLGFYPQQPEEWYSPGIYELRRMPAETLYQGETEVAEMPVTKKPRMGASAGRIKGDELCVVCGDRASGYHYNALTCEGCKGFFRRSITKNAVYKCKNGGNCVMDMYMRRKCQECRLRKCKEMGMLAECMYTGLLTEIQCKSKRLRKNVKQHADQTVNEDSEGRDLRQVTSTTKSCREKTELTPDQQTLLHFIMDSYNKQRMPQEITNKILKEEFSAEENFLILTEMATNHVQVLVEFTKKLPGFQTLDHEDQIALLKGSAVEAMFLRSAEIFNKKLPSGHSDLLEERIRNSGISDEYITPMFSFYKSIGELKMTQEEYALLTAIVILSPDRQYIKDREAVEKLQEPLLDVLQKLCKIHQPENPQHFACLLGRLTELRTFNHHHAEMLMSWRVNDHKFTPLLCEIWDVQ
Sequence of Vitamin D3 receptor (Homo sapiens) (P11473 whole entry, looked up): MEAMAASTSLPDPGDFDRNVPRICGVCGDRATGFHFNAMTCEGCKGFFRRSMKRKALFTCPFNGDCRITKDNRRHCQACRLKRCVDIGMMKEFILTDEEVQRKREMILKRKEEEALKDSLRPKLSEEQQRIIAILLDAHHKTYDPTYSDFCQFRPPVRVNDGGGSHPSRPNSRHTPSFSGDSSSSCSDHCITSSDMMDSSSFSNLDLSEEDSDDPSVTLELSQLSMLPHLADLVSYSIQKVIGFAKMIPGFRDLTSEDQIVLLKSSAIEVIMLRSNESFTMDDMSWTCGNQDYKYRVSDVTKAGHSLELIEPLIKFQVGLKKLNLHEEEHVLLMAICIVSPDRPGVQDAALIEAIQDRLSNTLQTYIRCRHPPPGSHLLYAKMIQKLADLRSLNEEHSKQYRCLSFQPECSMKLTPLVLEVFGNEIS

C=C(C)C(=O)OCCCCCCCCCC
inactive: Potency [1] | Potency [2] | Potency [3] | Potency [4] | Potency [5] | Potency [6] | Potency [7] | Potency [8] | Potency [9]

CCC(=O)C(=O)CC
inactive: Potency [10] | Potency [11] | Potency [12] | Potency [2] | Potency [13] | Potency [3] | Potency [14] | Potency [4] | Potency [5] | Potency [6] | Potency [7] | Potency [9] | Potency [15] | Potency [16]

CCN1C(=O)c2ccccc2C1Nc1ccc(OCCN2CCCCC2)cc1 (stereo not drawn)
inactive: Potency [10] | Potency [17] | Potency [18] | Potency [1] | Potency [2] | Potency [13] | Potency [3] | Potency [4] | Potency [5] | Potency [6] | Potency [7] | Potency [9] | Potency [15] | Potency [16]

C#C[C@]1(OC(C)=O)CC[C@H]2[C@@H]3CCC4=C/C(=N/O)CC[C@@H]4[C@H]3CC[C@@]21CC
inactive: Potency [17] | Potency [18] | Potency [11] | Potency [19] | Potency [14] | Potency [4] | Potency [5] | Potency [6] | Potency [7]

O=C(O)CN(CCN(CC(=O)O)CC(=O)O)CC(=O)O
inactive: activity change, negative = cytotoxicity [10] 0.566% [at 2.7 µM] | viability change, negative = cytotoxic [12] -17.2% [at 2.7 µM] | activity change, negative = cytotoxicity [2] -12.7% [at 2.69 µM] | activity change, negative = cytotoxicity [14] -2.08% [at 2.7 µM] | viability change, negative = cytotoxic [4] 4.84% [at 3.11 µM] | activity, negative = cytotoxic [5] -2.83% [at 3.12 µM] | activation [6] -1.14% [at 3.11 µM] | activity, negative = cytotoxicity [7] -1.43% [at 3.27 µM] | viability change, negative = cytotoxic [9] -2.04% [at 2.72 µM] | activation [16] -6.85% [at 2.71 µM]

Cc1cccc(C)c1NC(=O)c1ccc(N)cc1
inactive: Potency [10] | Potency [17] | Potency [18] | Potency [12] | Potency [2] | Potency [13] | Potency [3] | Potency [4] | Potency [5] | Potency [6] | Potency [8] | Potency [9] | Potency [15] | Potency [16]

CN1CCC[C@@H]1CCO[C@](C)(c1ccccc1)c1ccc(Cl)cc1
inactive: Potency [19] | Potency [6] | Potency [7] | Potency [9]
active: Potency [10] 29.8 µM | Potency [18] 26.6 µM | Potency [2] 29.8 µM | Potency [5] 21.3 µM

Cc1ccc(O)c(N)c1
inactive: Potency [1] | Potency [12] | Potency [2] | Potency [4] | Potency [5] | Potency [6] | Potency [7] | Potency [8] | Potency [9]
active: Potency [14] 19.5 µM | Potency [15] 55 µM

O=c1[nH]c(=O)n([C@H]2C[C@H](O)[C@@H](CO)O2)cc1F
active: Potency [12] 13.3 µM | Potency [2] 11.9 µM
inactive: Potency [17] | Potency [11] | Potency [13] | Potency [3] | Potency [14] | Potency [4] | Potency [5] | Potency [6] | Potency [7] | Potency [9] | Potency [15] | Potency [16]
